# Results published in PubChem BioAssay (NCI).
# About 83,000 compounds went through this panel and 20% of them were active in at least one assay; those are over-represented in the sample as a whole.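 Assay: single dose, 48 h. Readout: percent growth (0 = no net growth; negative = cell death). Active: <10.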 Activity calls are given as the source filed them.
# Test system: MDA-MB-468 breast
# Assay: NCI-60 one-dose screen, 48 h (100 = growth as untreated, 0 = no growth, -100 = all killed)
# Settings: 10 µM unless noted
row,SMILES,growth
1,C[C@@H]1C[C@H]2C(=O)OCC(NC(=O)[C@H](Cc3cc(F)cc(F)c3)NC(=O)Nc3ccc(Cl)cc3F)C(=O)N3CCC[C@H]3C(=O)N3CCCC[C@H]3C(=O)N[C@@H](C)C(=O)N2C1 (stereo not given in full),-6.95% (active)
2,COc1ccc(Nc2ncc(Br)c(NCCCNC(=O)C3CCC3)n2)cc1,71.2% (inactive)
3,O=C1CSC(c2ccccc2Cl)N1c1nnc(-c2ccncc2)o1 (stereo not given),98.4% (inactive)
4,Cn1c(COC(=O)NCCn2ccnc2)nc2c(N3CCOCC3)nc(-c3ccccc3)nc21,-64.1% (active)
5,CCNCCNc1c(C)c(-c2ccc(C(F)(F)F)cc2)c(C#N)c2nc3ccccc3n12,56.1% (inactive)
6,CCOC(=O)c1c(C)nc2c(c1N)CC(=O)N2CCc1ccccc1,44% (inactive)
7,OCCN1CCCN(CCCN2c3ccccc3Sc3ccc(C(F)(F)F)cc32)CC1,39.6% (inactive)
8,O=C1NC(=S)NC(=O)C1=Cc1cn(Cc2cn(Cc3cccc4ccccc34)nn2)c2ccccc12,94.9% (inactive)
9,CS(=O)(=O)c1cccnn1,74% (inactive)
10,C=C(C)[C@@H]1CC[C@]2(C(=O)NCCNCCN)CC[C@]3(C)[C@H](CC[C@@H]4[C@@]5(C)C/C(=C/c6ccncc6)C(=O)C(C)(C)[C@@H]5CC[C@]43C)[C@@H]12,80.3% (inactive)
11,NC(=O)c1c(NC(=O)/C=C/c2cccs2)sc2c1CCC(=O)C2,37.2% (inactive)
12,CC(O)/C=C/C=C/C(O)CC/C=C/C(=O)NCC(C)(C)O (stereo not given),102% (inactive)
13,O=[N+]([O-])c1ccc(N/N=C\c2ccc(O)cc2O)nc1,56% (inactive)
14,CCCCCCn1c(-c2ccc(C(=O)O/N=C(\N)c3ccc4c(c3)OCO4)cc2)nc(-c2ccccc2)c1-c1ccccc1,43.4% (inactive)
15,Cc1ccc(NSc2ccccc2[N+](=O)[O-])cc1,17.6% (inactive)
16,COc1ccc(Nc2cc(C)nc(NCc3ccccc3)n2)cc1,49.9% (inactive)
17,CN1CCN(Cc2ccc(NC(=O)c3cncc(C#Cc4c(N)ncc5ccccc45)c3)cc2C(F)(F)F)CC1,-71.6% (active)
18,CCCCCCNC(=O)Oc1ccc(/C(=C(\C)c2ccc(Cl)cc2)c2ccc(OCCN(CC)CC)cc2)cc1,52.4% (inactive)
19,CCCCCCCCCCCCCCCCCC1=NC(C)(C)CN1CCO,-69% (active)
20,CC(C)C1=NOC(=O)C1=Cc1cn(-c2ccccc2)nc1-c1ccc(Br)cc1,92.2% (inactive)
21,Cn1cc(-c2noc(C(=O)c3cn(C)c4ncccc34)n2)c2ccccc21,-9.42% (active)
22,C#C[C@]1(O)CC[C@H]2[C@@H]3CC[C@H]4CC(F)(F)CC[C@]4(C)[C@H]3CC[C@@]21C,88.2% (inactive)
23,CC(C)OCC1CO1 (stereo not given),108% (inactive)
24,NC1[C@H](c2c[nH]c3ccccc23)c2c([nH]c3ccccc23)[C@H]1c1c[nH]c2ccccc12 (stereo not given in full),106% (inactive)
25,CNC(=O)c1ccccc1Oc1nc(Nc2cc(OC)c(OC)c(OC)c2)ncc1Br,49.6% (inactive)
